These results are taken from the supplement of paper PMC10849652.

About 8,800 targets were measured; listed, in parts, are those with a hit and a random draw of the rest. About 0.5% of all pairs of compound and target were hits. Unmarked numbers belong to inactive results.

Sequence of UniProt Q9NP59 (Q9NP59 whole entry, looked up): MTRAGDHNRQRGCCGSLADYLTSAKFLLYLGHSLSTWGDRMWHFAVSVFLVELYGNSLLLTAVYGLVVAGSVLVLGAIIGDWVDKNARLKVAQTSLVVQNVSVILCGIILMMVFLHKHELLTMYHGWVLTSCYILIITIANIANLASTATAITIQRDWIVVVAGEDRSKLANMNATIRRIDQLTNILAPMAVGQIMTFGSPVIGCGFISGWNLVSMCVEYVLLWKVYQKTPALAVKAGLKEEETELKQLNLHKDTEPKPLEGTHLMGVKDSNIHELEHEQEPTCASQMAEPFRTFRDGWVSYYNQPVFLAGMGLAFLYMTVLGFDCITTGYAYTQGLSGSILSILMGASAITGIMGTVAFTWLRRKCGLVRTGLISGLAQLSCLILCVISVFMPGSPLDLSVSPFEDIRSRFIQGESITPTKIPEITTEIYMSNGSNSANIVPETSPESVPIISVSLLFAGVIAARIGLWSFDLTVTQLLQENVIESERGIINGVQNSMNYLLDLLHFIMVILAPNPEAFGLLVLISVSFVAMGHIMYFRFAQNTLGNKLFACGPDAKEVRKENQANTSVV
Sequence of UniProt Q9UEE5 (Q9UEE5 whole entry, looked up): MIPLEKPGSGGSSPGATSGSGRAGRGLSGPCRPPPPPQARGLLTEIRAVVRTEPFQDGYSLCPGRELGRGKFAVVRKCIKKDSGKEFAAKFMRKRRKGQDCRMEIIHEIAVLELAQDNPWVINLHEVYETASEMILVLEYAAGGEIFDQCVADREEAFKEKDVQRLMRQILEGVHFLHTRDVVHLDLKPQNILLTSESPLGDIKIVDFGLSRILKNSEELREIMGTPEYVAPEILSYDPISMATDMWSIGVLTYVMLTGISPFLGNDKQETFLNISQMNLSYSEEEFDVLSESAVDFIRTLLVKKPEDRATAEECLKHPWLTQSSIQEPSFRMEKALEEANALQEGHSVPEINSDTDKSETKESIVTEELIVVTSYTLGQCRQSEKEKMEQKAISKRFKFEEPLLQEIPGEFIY
Sequence of UniProt O00161 (O00161 whole entry, looked up): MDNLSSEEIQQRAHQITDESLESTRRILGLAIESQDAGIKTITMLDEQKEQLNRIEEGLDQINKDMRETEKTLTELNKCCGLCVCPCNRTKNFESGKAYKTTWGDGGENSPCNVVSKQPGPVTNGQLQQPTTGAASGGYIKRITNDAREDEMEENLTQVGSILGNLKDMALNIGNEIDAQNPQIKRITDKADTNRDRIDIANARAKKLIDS
Sequence of UniProt O95391 (O95391 whole entry, looked up): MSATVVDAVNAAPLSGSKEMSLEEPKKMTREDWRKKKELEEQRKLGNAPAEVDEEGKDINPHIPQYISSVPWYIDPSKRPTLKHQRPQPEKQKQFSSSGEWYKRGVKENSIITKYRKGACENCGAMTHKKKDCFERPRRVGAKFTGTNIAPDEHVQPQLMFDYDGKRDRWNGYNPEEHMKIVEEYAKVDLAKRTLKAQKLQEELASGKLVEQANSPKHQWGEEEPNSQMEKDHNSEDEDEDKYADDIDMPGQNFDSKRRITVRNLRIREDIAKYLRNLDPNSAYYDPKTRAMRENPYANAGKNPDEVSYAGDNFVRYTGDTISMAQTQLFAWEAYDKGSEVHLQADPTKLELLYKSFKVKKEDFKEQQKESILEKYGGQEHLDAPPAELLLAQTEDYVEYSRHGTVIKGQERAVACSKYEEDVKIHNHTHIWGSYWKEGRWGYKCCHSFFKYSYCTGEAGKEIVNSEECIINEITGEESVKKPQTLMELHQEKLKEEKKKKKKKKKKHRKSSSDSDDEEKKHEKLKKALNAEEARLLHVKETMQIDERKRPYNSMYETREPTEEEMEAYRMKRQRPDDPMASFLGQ
Sequence of UniProt Q13487 (Q13487 whole entry, looked up): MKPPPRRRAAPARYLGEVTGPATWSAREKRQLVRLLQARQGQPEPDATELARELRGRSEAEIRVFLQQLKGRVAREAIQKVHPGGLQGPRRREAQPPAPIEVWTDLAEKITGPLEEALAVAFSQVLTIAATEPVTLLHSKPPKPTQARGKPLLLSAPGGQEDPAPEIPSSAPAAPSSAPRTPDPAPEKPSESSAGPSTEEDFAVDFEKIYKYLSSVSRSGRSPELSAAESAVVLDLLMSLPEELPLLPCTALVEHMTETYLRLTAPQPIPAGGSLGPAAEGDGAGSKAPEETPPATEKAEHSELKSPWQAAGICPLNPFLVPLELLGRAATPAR
Sequence of UniProt O75182 (O75182 whole entry, looked up): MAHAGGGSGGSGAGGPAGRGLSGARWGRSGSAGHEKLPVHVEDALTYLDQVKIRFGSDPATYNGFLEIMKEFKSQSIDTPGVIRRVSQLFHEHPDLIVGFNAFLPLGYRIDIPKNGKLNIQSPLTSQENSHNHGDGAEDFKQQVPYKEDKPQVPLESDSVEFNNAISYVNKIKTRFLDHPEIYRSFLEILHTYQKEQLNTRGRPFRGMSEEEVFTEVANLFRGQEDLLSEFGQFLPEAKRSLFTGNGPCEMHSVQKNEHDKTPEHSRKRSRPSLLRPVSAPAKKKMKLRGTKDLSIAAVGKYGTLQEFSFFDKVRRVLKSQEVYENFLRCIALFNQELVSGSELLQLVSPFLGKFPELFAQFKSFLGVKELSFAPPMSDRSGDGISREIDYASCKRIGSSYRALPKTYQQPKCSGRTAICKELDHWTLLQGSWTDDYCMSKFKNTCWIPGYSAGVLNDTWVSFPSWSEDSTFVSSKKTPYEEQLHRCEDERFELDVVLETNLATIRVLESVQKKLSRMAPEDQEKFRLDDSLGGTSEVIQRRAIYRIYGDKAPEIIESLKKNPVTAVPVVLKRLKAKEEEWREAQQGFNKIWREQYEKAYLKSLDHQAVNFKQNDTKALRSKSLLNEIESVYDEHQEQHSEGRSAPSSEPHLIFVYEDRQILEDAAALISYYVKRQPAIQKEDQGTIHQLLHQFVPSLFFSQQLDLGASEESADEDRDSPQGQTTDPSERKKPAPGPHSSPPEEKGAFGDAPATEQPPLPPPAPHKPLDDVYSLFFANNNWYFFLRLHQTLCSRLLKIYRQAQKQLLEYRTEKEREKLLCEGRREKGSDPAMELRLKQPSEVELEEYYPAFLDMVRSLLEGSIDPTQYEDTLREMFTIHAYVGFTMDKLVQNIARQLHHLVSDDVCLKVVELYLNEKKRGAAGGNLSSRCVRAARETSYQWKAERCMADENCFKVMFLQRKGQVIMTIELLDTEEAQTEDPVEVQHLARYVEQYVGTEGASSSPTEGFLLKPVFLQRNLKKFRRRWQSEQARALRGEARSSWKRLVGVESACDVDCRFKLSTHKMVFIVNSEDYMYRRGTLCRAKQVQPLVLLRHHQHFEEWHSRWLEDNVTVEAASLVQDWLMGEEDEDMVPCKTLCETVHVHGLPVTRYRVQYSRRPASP
Sequence of UniProt P49675 (P49675 whole entry, looked up): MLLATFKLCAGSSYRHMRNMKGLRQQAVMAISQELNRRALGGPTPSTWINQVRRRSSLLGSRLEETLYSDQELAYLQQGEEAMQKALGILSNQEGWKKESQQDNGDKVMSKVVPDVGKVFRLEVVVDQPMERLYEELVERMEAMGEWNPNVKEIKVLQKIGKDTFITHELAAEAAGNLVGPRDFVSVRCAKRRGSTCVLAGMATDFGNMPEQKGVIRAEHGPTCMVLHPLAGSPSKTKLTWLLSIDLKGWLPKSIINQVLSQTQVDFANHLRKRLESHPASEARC
Sequence of UniProt O60906 (O60906 whole entry, looked up): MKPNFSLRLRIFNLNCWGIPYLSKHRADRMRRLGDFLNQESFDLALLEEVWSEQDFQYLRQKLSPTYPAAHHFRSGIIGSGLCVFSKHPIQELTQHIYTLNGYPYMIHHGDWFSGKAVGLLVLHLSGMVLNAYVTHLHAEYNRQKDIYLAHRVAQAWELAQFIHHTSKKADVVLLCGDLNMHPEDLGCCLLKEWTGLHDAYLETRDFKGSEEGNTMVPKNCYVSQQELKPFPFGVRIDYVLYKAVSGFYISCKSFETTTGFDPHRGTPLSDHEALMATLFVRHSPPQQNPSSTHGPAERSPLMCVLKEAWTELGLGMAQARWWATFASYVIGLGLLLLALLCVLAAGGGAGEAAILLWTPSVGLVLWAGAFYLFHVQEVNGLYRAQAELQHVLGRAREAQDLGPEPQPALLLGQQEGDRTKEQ
Sequence of UniProt Q15544 (Q15544 whole entry, looked up): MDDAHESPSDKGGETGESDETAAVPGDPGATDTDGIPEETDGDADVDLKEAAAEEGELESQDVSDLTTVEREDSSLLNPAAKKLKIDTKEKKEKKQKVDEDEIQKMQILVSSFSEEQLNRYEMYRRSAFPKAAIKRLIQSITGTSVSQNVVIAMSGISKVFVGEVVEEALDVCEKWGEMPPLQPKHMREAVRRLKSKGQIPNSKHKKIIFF
Sequence of UniProt Q96CQ1 (Q96CQ1 whole entry, looked up): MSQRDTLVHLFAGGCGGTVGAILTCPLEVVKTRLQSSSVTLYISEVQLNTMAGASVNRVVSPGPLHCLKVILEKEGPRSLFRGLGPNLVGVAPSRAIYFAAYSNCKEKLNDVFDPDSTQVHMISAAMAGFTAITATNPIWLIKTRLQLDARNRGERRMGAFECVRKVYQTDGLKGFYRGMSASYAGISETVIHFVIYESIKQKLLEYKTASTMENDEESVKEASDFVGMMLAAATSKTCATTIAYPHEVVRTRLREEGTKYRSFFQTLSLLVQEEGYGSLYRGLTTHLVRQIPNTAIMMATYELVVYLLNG
Sequence of UniProt Q9Y2D2 (Q9Y2D2 whole entry, looked up): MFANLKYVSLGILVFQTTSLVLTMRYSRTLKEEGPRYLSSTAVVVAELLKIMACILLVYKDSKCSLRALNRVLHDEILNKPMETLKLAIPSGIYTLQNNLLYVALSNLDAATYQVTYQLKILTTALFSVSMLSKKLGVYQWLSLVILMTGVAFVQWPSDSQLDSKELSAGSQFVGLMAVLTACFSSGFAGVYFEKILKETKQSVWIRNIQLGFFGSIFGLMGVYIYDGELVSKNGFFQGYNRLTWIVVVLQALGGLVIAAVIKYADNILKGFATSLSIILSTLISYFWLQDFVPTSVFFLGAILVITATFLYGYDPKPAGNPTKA
Sequence of UniProt B2RUZ4 (B2RUZ4 whole entry, looked up): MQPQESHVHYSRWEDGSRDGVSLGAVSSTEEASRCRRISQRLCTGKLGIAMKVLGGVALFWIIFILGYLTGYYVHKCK

Compound in the assay: CN1CC[C@H](c2c(O)cc(O)c3c(=O)cc(-c4ccccc4Cl)oc23)[C@H](O)C1 [alvocidib]
The experiment in a line: log2 fold change, soluble protein after heating vs DMSO (PISA); higher = thermal stabilisation; K562 lysate, 10 uM; active = over 0.2 and 3.5 SD of the protein, either way, in both replicates (recomputed). In a few lines:
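Thermal stability, expressed as log-two fold change relative to solvent controls, is given from duplicates. Crude K562 extract in PBS pH 7.4 with 1 mM MgCl2, at 1 mg/mL protein, was treated with 10 μM compound for 30 min and heated in aliquots for 3 min across 48°C-58°C. After pooling, adjustment to 0.5% NP-40 at 4°C and centrifugation at 21,000xg for 90 min, supernatant protein was measured by TMTpro 16plex LC-MS/MS with channel sums equalised.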
Regarding SKP2 (UniProt Q13309), the log2 fold change is -0.048.

In the case of SRC isoform 2 (UniProt P12931), the log2 fold change was -0.035.

With SNAP23 isoform 2 (UniProt O00161), the log2 fold change was -0.323.

For the target SMARCA4 isoform 4 (UniProt P51532), the log2 fold change was 0.078.

For SZT2 (UniProt Q5T011), the log2 fold change was -0.169.

SHC1 (UniProt P29353): the log2 fold change is 0.144.

In the case of STAR (UniProt P49675), the log2 fold change was -0.024.

Regarding SHB (UniProt Q15464), the log2 fold change was -0.139.

For STK17A (UniProt Q9UEE5), the log2 fold change was 0.182.

On to SNAPC2 (UniProt Q13487), for which the log2 fold change was -0.034.

Turning to SIN3B (UniProt O75182), the log2 fold change is -0.463.

Take STAU1 isoform 3 (UniProt O95793): the log2 fold change was -0.06.

For TAF11 (UniProt Q15544), the log2 fold change was -0.015.

For the target SMIM1 (UniProt B2RUZ4), the log2 fold change is -0.031.

On to SLU7 (UniProt O95391), for which the log2 fold change was -0.086.

In the case of SLC25A36 (UniProt Q96CQ1), the log2 fold change is 0.024.

Take SMPD2 (UniProt O60906): the log2 fold change is -0.043.

Turning to SLC40A1 (UniProt Q9NP59), the log2 fold change is 0.002.

Consider SLC41A1 (UniProt Q8IVJ1), for which the log2 fold change is -0.213.

In the case of SLCO4A1 (UniProt Q96BD0), the log2 fold change was -0.129.

Consider SIX5 (UniProt Q8N196), for which the log2 fold change was 0.159.

As to SLC35A3 isoform 2 (UniProt Q9Y2D2), the log2 fold change is -0.406.
